In the library only some 1.3% were active in any assay of this set; here they are far more common.
PREPL inh: PREPL enzyme inhibitors, primary screen, biochemical, fluorescence polarization. hit rate 0.68% among 320,000. AID 2751, 2010. recombinant PREPL, fluorescence polarization activity-based probe. inhibition, % at 5.96 µM;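 further: 0% = enzyme with DMSO and 100% = wells lacking enzyme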
RAD52 inh: RAD52 DNA annealing inhibitors, primary screen, biochemical, FRET, single point, set 2 | inhibition, % at 18.7 µM | hit rate 0.46% among 360,000 | DNA repair protein RAD52 homolog (Homo sapiens), P43351 | AID 651710, 2012 | recombinant RAD52 DNA annealing, FRET fluorescence;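 active means every replicate showing at least 50% inhibition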
Target sequence (P43351 whole entry, looked up): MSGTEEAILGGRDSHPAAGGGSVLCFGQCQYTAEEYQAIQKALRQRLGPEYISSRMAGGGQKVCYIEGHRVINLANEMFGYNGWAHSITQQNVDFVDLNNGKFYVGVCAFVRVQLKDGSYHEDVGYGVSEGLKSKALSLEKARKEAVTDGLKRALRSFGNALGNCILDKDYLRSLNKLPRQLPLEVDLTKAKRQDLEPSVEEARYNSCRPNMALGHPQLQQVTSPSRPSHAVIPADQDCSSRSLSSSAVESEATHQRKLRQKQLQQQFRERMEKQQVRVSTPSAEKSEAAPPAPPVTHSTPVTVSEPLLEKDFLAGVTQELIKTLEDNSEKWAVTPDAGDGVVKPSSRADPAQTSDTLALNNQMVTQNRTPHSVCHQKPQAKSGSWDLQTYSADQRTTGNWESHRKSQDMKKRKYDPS
beta cell repl: inducers of MIN6 beta-cell proliferation, primary screen, ATP luminescence, uHTS; MIN6 cells proliferation, ATPlite luminescence, 48 h; cells starved in 0.2% serum; 100% = growth in 10% serum; proliferation, % at 10 µM; hit rate 0.29% among 330,000; AID 2380, 2010;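 active means compounds whose signal lies at least 3.5 SD above the mean of all wells on their plate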;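 further: 0% = DMSO-treated cells in low-serum medium and 100% = 10% serum control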
DNA FID counter: compounds displacing fluorescent DNA intercalator, primary screen, artefact control for HCV NS3 helicase inhibitor project, biochemical, FID fluorescence; hit rate 0.17% among 290,000; inhibition, % at 7.9 µM; AID 1845, 2009; DNA fluorescent intercalator displacement; in the data active means inhibition above about 37%;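 further: 0% = vehicle and 100% = reference compound; higher means more ethidium bromide displaced from hairpin DNA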
UBC13 polyUb: UBC13 polyubiquitin chain formation inhibitors, primary screen, biochemical, TR-FRET, uHTS; AID 485273, 2010; Ubiquitin-conjugating enzyme E2 N (Homo sapiens), P61088; hit rate 0.47% among 330,000; inhibition, % at 20 µM; in the data active means inhibition above about 45%, passing the limit was not always enough
RAD54 inh: inhibitors of human RAD54 branch migration, primary screen, biochemical, fluorescence, single point. RAD54 Holliday junction branch migration, FAM/BHQ fluorescence. inhibition, % at 10.4 µM. hit rate 0.14% among 360,000;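 active means mean normalized replicate activity at least 40 and at least half of replicates scoring 40 or more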;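 further: 0% = median of neutral control wells and 100% = median of positive control wells; inhibitors cause a drop in the FAM fluorescence signal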
PREPL inh cf: human PREPL enzyme inhibitors, confirmation, biochemical, fluorescence polarization; shares compounds with PREPL inh; hit rate 67% among 2,000; inhibition, % at 5.96 µM; recombinant PREPL, fluorescence polarization activity probe; AID 2803, 2010;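 further: 0% = protein with DMSO and 100% = wells lacking protein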
The depositor's hits bear a star; . = not tested or not shown. Unless noted, no stated cut-off is given here; in the data, active means inhibition above about 43%; inactive means the rest.

SMILES	PREPL inh	RAD52 inh	beta cell repl	DNA FID counter	UBC13 polyUb	RAD54 inh	PREPL inh cf
COC(=O)C[C@H]1CC[C@H]2[C@@H](COc3ccc(NS(C)(=O)=O)cc3C(=O)N2C)O1	.	-8	.	.	.	.	.
COc1ccc(CN(C)C[C@H]2Oc3ccc(NS(=O)(=O)c4c(C)noc4C)cc3C(=O)N([C@H](C)CO)C[C@@H]2C)cc1	.	-2	.	.	.	-2	.
O=C(c1cccnc1)N1CCN(Cc2ccc3ccccc3c2)CC1	45*	-15	0	-15	2	3	36
Cc1c(CN(C)C)c2c(n1Cc1ccccc1)C(=O)c1ccc(Br)cc1-2	54*	.	-5	25	-73	20	50*
CC(=O)[C@]1(O)Cc2c(O)c3c(c(O)c2[C@@H](O[C@H]2C[C@H](N)[C@H](O)[C@H](C)O2)C1)C(=O)c1ccccc1C3=O	66*	.	-8	.	-406	.	85*
CCOc1cc(N2CCOCC2)c(OCC)cc1NC(=O)COC(=O)CCc1c[nH]c2ccccc12	76*	.	2	-16	9	7	69*
Cn1cccc1Cc1nnc(SCC(=O)NCc2ccccc2)n1-c1ccc(F)cc1	7	-127	2	-34	-3	-5	.
O=C(c1cccnc1)N1CCN(Cc2cccc(F)c2)CC1	14	.	-1	5	-8	-3	.
CC1=Nc2nc(N3CCCCC3)c(C#N)c3c4c(nc(c23)N1)N(c1ccc(C(C)C)cc1)C(=O)C4	99*	-6	-6	-5	-38	-3	72*
S=C(Nc1ccc(N2CCOCC2)cc1)Nc1ccc2nc(-c3ccco3)c(-c3ccco3)nc2c1	46*	.	-3	-19	32	1	22
Cc1ccccc1OCCCC(=O)Nc1ccc(N2CCOCC2)cc1	50*	.	-2	-24	-4	0	34
COc1ccc(C(=O)c2coc3ccc(O)c(CN4CCCC4)c23)cc1	55*	1	-1	6	12	9	54*
COc1ccccc1OCCCC(=O)Nc1ccc(N2CCOCC2)cc1	8	-11	-3	-20	2	.	.
CO[C@@H]1CN(C)C(=O)c2cc(NC(=O)C3CCOCC3)ccc2OC[C@@H](C)N(C(=O)C2CCOCC2)C[C@H]1C	.	2	.	.	.	-3	.
Cc1ccc(N=Cc2cccc(O)c2O)c(C)c1	56*	.	-3	5	-6	6	7
O=C(O)/C=C\C(=O)Nc1ccc(N2CCN(c3ccc(Cl)cc3)CC2)cc1	48*	-7	1	4	-4	-3	29
C[C@H]1CN([C@@H](C)CO)C(=O)Cc2cc(NS(=O)(=O)c3ccc(Cl)cc3)ccc2O[C@H]1CN(C)C(=O)Nc1cccc2ccccc12	.	12	.	.	.	-3	.
N#CC1=C(N)Oc2n[nH]c(-c3ccccc3)c2C1c1cccnc1 (stereo not given)	6	.	0	-1	-11	6	.
Cc1ccc(-c2csc(N3CCN(c4cc5c(cc4Cl)nc(-c4ccncc4)n5CCN4CCCCC4)CC3)n2)cc1	45*	-17	-8	-4	13	0	37
Cc1ccc(S(=O)(=O)N[C@H]2CC[C@@H](CC(=O)NCc3ccccc3F)O[C@@H]2CO)cc1	.	0	.	.	.	-12	.
NS(=O)(=O)c1cccc(NC(=O)CSc2nnc(C3CC3)n2C2CC2)c1	13	1	5	.	3	0	.
COc1ccc(-c2nc3c(c(SCC(=O)N4CCOCC4)n2)COC(C)(C)C3)cc1	0	.	-3	-1	15	-2	.
CC(=O)NC1=C(Nc2ccc(N(C)C)cc2)C(=O)c2ccccc2C1=O	49*	20	-2	-6	-212	17	39
Cc1cccn2c(=O)c3cc(C(=O)NCCN4CCOCC4)c(=N)n(CCc4ccccc4)c3nc12	32	.	1	18	6	43	.
